The text below walks through data of PubChem BioAssay AID720514 (Broad Institute, 2013).

SMILES strings stand for the structures. Out of some 2,100 compounds screened, about 300 (14%) were called active. Roughly 2% stayed inconclusive and do not appear here.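 Rule for the calls: active = every replicate test run called active, with the signal falling and half-maximal concentration within twice the top valid dose; inconclusive = the replicate test runs disagree in their calls; inactive = every test run inactive, including effects in the opposite direction.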 The list is a sample of the results. Where a call stands in place of a potency, no number is given. Potency and affinity values are given separately.

The nature of this experiment: inhibitors of PGC1a acetylation in cells, dose response, cell-based, cherry-picked samples (AID 720514).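 Note: actives lower the acetylation signal so they count as inhibitors of PGC1a acetylation.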 The following applies: U2OS PGC1a acetylation, AlphaLISA, overnight; series mostly up to 19.5 µM. On the technique in general: In Alpha technology, singlet oxygen from a donor bead excites a nearby acceptor bead.
As to `O=C(/C=C/Sc1ncn[nH]1)c1ccc(Cl)cc1`, the result was inactive. With `Cc1sc(NC(=O)c2cccs2)nc1-c1ccccc1`, the compound was called inactive. On to `CN1CCN(C(=O)CSc2nc(-c3cccs3)cc(-c3cccs3)c2C#N)CC1`, for which the compound was classed as inactive. In the case of `CC(=O)c1ccc(OCC(=O)OCC(=O)Nc2sccc2C(N)=O)cc1`, the compound was called inactive. For the compound `CCOC(=O)c1c(NC(=O)CSc2cn(CC)c3ccccc23)sc2c1CCC2`, the outcome was inactive.

As to `CCOC(=O)c1nc(S(C)(=O)=O)ncc1Cl`, the compound was classed as inactive. With `O=C(c1ccc(NC(=O)C2(c3ccccc3)CCOCC2)cc1)N1CCOCC1`, the result was inactive. Then `CCOC(=O)c1c(NC(=O)c2ccoc2C)sc2c1CCC2`, with “inactive”.

With `CC1CCCN(Cc2c(O)ccc3c(=O)c(-c4nc5ccccc5s4)c(N)oc23)C1` (stereo not given), the compound was called inactive.

For `Cc1ccccc1S(=O)(=O)NCC[C@@H]1CC[C@H](NC(=O)C2CCOCC2)[C@@H](CO)O1`, the compound was classed as inactive. Regarding `CC(C)NC(=O)NCC[C@H]1CC[C@H](NC(=O)c2ccc(F)cc2)[C@H](CO)O1`, the call was inactive. `CCC(C)(CC(=O)O)CC(=O)Nc1cc(C(F)(F)F)cc(C(F)(F)F)c1` (stereo not given): the call was inactive.

On to `COc1ccc(-c2nc3c(C)cc(Br)cn3c2Cc2ccc(C)cc2)cc1OC`, for which the outcome was inactive. For `COc1cc(C)c(CN2CCN(S(=O)(=O)c3ccc(Cl)s3)CC2)cc1OC`, the compound was called inactive. As for `O=C(CN1CCC(n2nnc3cc(F)ccc32)CC1)Nc1ccc2c(c1)CCC2`, the entry is “inactive”; as for `CCOC(=O)C1=C[C@@H](C(C)(C)C)N(S(=O)(=O)c2ccc(C)cc2)[C@H]1c1cccc2ccccc12`, “inactive”; as for `Cc1ccccc1S(=O)(=O)N[C@@H]1CC[C@@H](CCn2cc(Cc3ccccc3)nn2)O[C@H]1CO`, “inactive”. Take `CC(C)(C)C(=O)Nc1sc2c(c1-c1nc3ccccc3[nH]1)CCCC2`: the result was inactive. On to `CC(Sc1nc2ccccc2s1)C(=O)NC1CCCc2ccccc21` (stereo not given), for which the result was inactive.

For the compound `Cc1ccc(CNC(=O)C2CC(c3ccc([N+](=O)[O-])cc3)=NO2)cc1` (stereo not given), the outcome was inactive. Take `Cc1coc2cc3oc(=O)c(CCC(=O)NC4CC4)c(C)c3cc12`: the compound was called inactive. As to `Cc1ccccc1-c1ccc([C@@H]2[C@H](CO)N3CCCCN(C(=O)Nc4cccc(F)c4)C[C@@H]23)cc1`, the call was inactive. On to `CCOc1ccc(N(C)S(=O)(=O)c2cc(-c3cc(C)no3)ccc2OC)cc1`, for which the compound was classed as inactive. For `CCOC(=O)c1ccccc1NS(=O)(=O)c1ccc(OCC)cc1`, the compound was classed as inactive. Then `COc1ccc(NC(=O)CSC2CC(=O)N(c3ccc4c(c3)OCCO4)C2=O)cc1` (stereo not given), with “inactive”. Consider `COc1ccc(N(C(=O)c2snc(C(N)=O)c2N)C(C(=O)NC2CCCCC2)c2ccc(F)cc2)c(OC)c1` (stereo not given), for which the compound was classed as inactive. On to `COc1ccc(N(C(=O)c2csnn2)C(C(=O)NC2CCCC2)c2cccs2)cc1` (stereo not given), for which the result was inactive. Consider `COc1ccc(N(C(=O)c2snc(C(N)=O)c2N)C(C(=O)NC2CCCCC2)c2ccc(C)o2)cc1` (stereo not given), for which the call was inactive. For the compound `COc1ccc(N(C(=O)c2snc(C(N)=O)c2N)C(C(=O)NC2CCCC2)c2ccco2)c(OC)c1` (stereo not given), the outcome was inactive. For the compound `CC(C)C(OC(=O)c1cccs1)C(=O)NC1CCCCC1` (stereo not given), the result was inactive. Then `C[C@@H]1CN([C@H](C)CO)C(=O)c2c(c3ccccc3n2C)-c2ccccc2CO[C@@H]1CN(C)C(=O)c1ccc(F)cc1`, with “inactive”; and `Oc1ccc(Nc2nnc(-c3ccc(O)cc3)c3ccccc23)cc1`, with “inactive”. For the compound `O=C(CC1SC(=Nc2ccc3c(c2)OCCO3)NC1=O)Nc1ccc(F)cc1F` (stereo not given), the result was inactive. Turning to `CCOC(=O)C1=C[C@@H](C(C)(C)C)N(S(=O)(=O)c2ccc(C)cc2)[C@H]1c1ccccc1`, the compound was called inactive. As to `CC(C)(C)n1nnnc1CN(Cc1ccc(F)cc1)Cc1ccco1`, the compound was classed as inactive.

For `CCOC(=O)c1c(CN2CCN(CC#N)CC2)n(C)c2cc(Br)c(OC)cc12`, the compound was called inactive. In the case of `CCOC(=O)c1c(C)n(C)c2ccc(OCC(O)Cn3nc(C)c(Br)c3C)cc12` (stereo not given), the compound was called inactive. Then `O=C(NN1c2ccccc2CCc2ccccc21)c1ccccc1Br`, with “inactive”. Turning to `CCOCCn1c(CN(Cc2ccccc2)Cc2ccccc2)nc2c1c(=O)n(C)c(=O)n2C`, the outcome was inactive. For the compound `CC(=O)Nc1nonc1-c1nc2ccccc2n1Cc1ccccc1`, the outcome was inactive. Take `CCOC(=O)CNS(=O)(=O)c1cc(-c2nnc(Nc3ccc4c(c3)OCO4)c3ccccc23)ccc1C`: the outcome was inactive. On to `O=C(COCc1cc(-c2ccc3c(c2)OCO3)on1)Nc1cccnc1`, for which the outcome was inactive. As for `O=C(COc1ccc([N+](=O)[O-])cc1)Nc1ccc(C(=O)NCc2cccnc2)cc1`, the entry is “inactive”.

As to `CCOC(=O)C(NC(=O)c1ccccc1OCC)(Nc1ncccn1)C(F)(F)F` (stereo not given), the outcome was inactive.

For `Cc1c(C(=O)OCC(=O)c2c(N)n(CC(C)C)c(=O)n(C)c2=O)oc2ccccc12`, the outcome was inactive.

`COc1ccc(C2N(S(=O)(=O)c3ccccc3)CCN2S(=O)(=O)c2ccc(C)cc2)cc1` (stereo not given): the result was inactive. Then `Cc1ccc(S(=O)(=O)N2CCN(S(=O)(=O)c3ccc(C)cc3)C2c2ccccc2)cc1`, with “inactive”; and `O=C(NCc1cccs1)c1ccc(Cl)c(S(=O)(=O)N2CCCC2)c1`, with “inactive”; and `COc1ccc(C(CNC(=O)c2cccc(N(C)C)c2)N2CCCC2)cc1` (stereo not given), with “inactive”. `C[C@@H]1CN([C@H](C)CO)C(=O)c2c(c3ccccc3n2C)-c2ccccc2CO[C@@H]1CN(C)C(=O)[C@H](C)c1ccccc1`: the compound was called inactive. In the case of `COc1cc(CNC(=O)c2cc(-c3cc(C)cc(F)c3)n[nH]2)cc(OC)c1`, the call was inactive.

`Cc1ccc(NC(=O)c2c(C(F)(F)F)nn(C)c2SCc2ccc(Cl)cc2)cc1C`: the call was inactive.

In the case of `CC(=O)Nc1cc(C(=O)OCc2cccc([N+](=O)[O-])c2)ccc1C`, the outcome was inactive. Then `O=C(Nc1c(F)cccc1F)c1ccc(-n2cncn2)nc1`, with “inactive”; and `Cc1ccc(C(=O)c2c[nH]c(C(=O)NCc3cccnc3)c2)cc1`, with “inactive”. For the compound `CC(C)(C)c1ccc(C(=O)Nc2ccc(C(=O)NCc3cccnc3)cc2)cc1`, the result was inactive.

With `CCO[C@H]1OC(C(=O)N2CCCCCCC2)=C[C@@H](C2CCCCC2)[C@@H]1CCCO`, the result was inactive.

For `Cc1cc(=O)oc2cc(OCC(=O)OCC(=O)Nc3ccccc3F)ccc12`, the compound was called inactive. On to `C[C@@H]1CN([C@@H](C)CO)C(=O)c2c(c3ccccc3n2C)-c2ccccc2CO[C@@H]1CN(C)C(=O)c1ccccc1`, for which the outcome was inactive.

With `C[C@@H]1CN([C@H](C)CO)C(=O)c2c(c3ccccc3n2C)-c2ccccc2CO[C@@H]1CN(C)C(=O)c1ccccc1`, the outcome was inactive.
